# Assay outcomes: PubChem BioAssay, National Center for Advancing Translational Sciences (NCATS)
# Sampled rows, rich in hits. Any-hit rate of the full collection: about 1.1%.
# PTAP TSG101 blk: qHTS Assay for Iinhibitors of HIV-1 Budding by Blocking the Interaction of PTAP/TSG101. Tumor susceptibility gene 101 protein (Homo sapiens), Q99816. Fluorescence polarization, FITC-PTAP peptide / Tsg101 binding. Potency, µM (highest dose often 115 µM), inactives show at the highest dose activity change, negative = inhibition, actives largely listed as inhibitors. 340,000 tested, under 10 active. AID 493005, 2010; active = well fitted inhibition curve with a large enough effect in the main read-out, with a control signal flat, not every such curve was filed as active; inconclusive = small, poorly fitted or top-dose-only effect, or effect the other way, or a change in a side signal; inactive = no such curve, though single readings can be large or run the other way; note: % of control where 0% means no effect
#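 Tsg101 binding domain (10 uM final) was mixed with compound and a FITC-labeled PTAP peptide (50 nM final) in HEPES pH 7.5 buffer with NaCl, Tween 20, EDTA and TCEP; fluorescence polarization was read after 20 min at r.t.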
# USP2a inh: qHTS Assay for Inhibitors of Ubiquitin-specific Protease USP2a Using CHOP2 as the Reporter; USP2 core, Ub-CHOP2 coupled fluorogenic reporter, 485/531; Potency, µM (doses to about 38.3 µM), without a hit: at the highest dose activity change, negative = inhibition, usual class: inhibitors; actives 0.01% (n = 330,000);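 note: plate controls were DMSO wells for no effect and full inhibition by NEM control for full effect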
# Target sequence (O75604 whole entry, looked up): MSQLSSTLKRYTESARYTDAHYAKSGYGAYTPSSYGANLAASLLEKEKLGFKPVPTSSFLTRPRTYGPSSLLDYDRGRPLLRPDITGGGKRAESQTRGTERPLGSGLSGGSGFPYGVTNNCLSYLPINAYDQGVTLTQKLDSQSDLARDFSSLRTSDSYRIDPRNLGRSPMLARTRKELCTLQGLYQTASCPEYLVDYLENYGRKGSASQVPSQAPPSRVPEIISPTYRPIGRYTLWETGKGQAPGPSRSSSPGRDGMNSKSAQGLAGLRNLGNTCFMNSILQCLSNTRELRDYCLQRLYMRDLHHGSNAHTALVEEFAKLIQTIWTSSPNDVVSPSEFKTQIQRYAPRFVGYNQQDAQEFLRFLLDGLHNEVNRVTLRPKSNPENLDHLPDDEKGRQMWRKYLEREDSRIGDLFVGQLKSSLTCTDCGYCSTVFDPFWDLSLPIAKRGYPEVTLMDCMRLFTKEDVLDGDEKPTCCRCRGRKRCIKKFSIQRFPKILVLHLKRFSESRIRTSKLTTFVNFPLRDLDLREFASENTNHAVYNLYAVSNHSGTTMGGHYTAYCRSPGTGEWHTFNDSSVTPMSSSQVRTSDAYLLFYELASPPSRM
#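 Deubiquitinase activity read as fluorescence (485/531 nm) after Ub-CHOP2 cleavage activates the enterokinase reporter on its substrate; USP2 core 10nM, Ub-CHOP2 and substrate 25nM each, 30min compound preincubation then 60min RT; data normalized to NEM, curves fitted.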
# Eya2 inh: qHTS Assay for Inhibitors of the Phosphatase Activity of Eya2; Protein phosphatase EYA2 (Homo sapiens), O00167; recombinant Eya2, OMFP fluorescence dephosphorylation (OMFP is methylfluorescein phosphate); Potency, µM (doses to about 76.9 µM), for inactives: at the highest dose activity, negative = inhibition, most hits filed as inhibitors; actives 0.006% (n = 330,000); AID 488837, 2010; note: % is set by controls: 0 for no effect and ±100 for the full control effect
#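 Eya2 (0.2 uM) preincubated 10 min at ambient with compound, then OMFP substrate added at 50 uM; 10 min reaction in 50 mM HEPES pH 7.5, 50 mM NaCl, 5 uM MgCl2, 0.05% BSA, 1 mM DTT. Fluorescence read at Ex 485/Em 525 nm.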
# ALOX12 inh: Primary qHTS assay for inhibitors of human arachidonate 12S-lipoxygenase (ALOX12): Round 2. purified 12hLO, xylenol orange hydroperoxide absorbance. Potency, µM (highest dose often 108 µM), for inactives: top-dose activity change, negative = inhibition, usual class: inhibitors. actives 1.1% (n = 580,000). AID 1671190, 2021; note: % is set by controls: 0 for no effect and ±100 for the full control effect
#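 Purified human 12hLO at 150 nM in 25 mM Hepes, 0.01% Triton X-100, pH 7.0, preincubated 15 min at room temperature with compound. Reaction started with 40 uM arachidonic acid, 30 min at room temperature. Hydroperoxide measured by Fe-xylenol orange, 573/405 nm absorbance ratio.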
# Starred values were filed as active, the others as inactive; ? = inconclusive; / = no result given; ! = not active in a repeat; [ ] = remark or other dose. Unless noted, calls come from the whole dose curve; as a rule, active = well fitted curve in the direction sought with a large enough effect; inconclusive = small, poorly fitted or top-dose-only effect, or another doubt; inactive = no such curve, though single readings can be large; an effect the other way counts as inactive or inconclusive. Potency is the fitted concentration of half-maximal effect.
SMILES,PTAP TSG101 blk,USP2a inh,Eya2 inh,ALOX12 inh
O=C1CC(NNc2ccccc2)C(=O)N1c1ccccc1 (stereo unspecified),-4%,5%,-11%,45µM*
CSCSC1=C(C#N)C(c2ccccc2Cl)C(C(C)=O)=C(C)N1 (stereo unspecified),0%,3%,2%,?
Cc1sc2ccc3sccc3c2[n+]1C,-1%,8%,-3%,11µM*
C[C@@H](NC(=O)c1cccnc1)c1onc(-c2ccc(F)cc2)c1C(=O)O,/,/,/,18µM*
CCOC(=O)c1cc(-c2ccccc2)sc1NC(=S)Nc1cccc(C)n1,0%,1%,8%,20µM*
Cc1ccc(NC(=O)CCN2CCN(CCO)CC2)cc1Br,0%,-2%,-3%,?
Cc1ccc(NC(=O)CCC2CCCCC2)c(NC(=O)c2ccco2)c1,/,/,/,3.5µM*
COC(=O)c1ccc2c(c1O)C(=O)c1ccccc1C2=O,-6%,3%,-18%,6%
CCCc1cc(=O)oc2cc(OC(C)C(=O)NCc3cccnc3)ccc12 (stereo unspecified),/,/,/,7%
O=C1/C(=C/c2ccc(-c3ccc(F)cc3)o2)Cc2ccccc21,/,/,/,18µM*
C=CCSc1nnc(N2C(=O)C(O)=C(C(=O)c3ccco3)C2c2ccccc2F)s1 (stereo unspecified),-10%,8%,9%,0.63µM*
CCCCCC(=O)N1C[C@@H](O)[C@H](n2cc(-c3ccc(F)cc3)nn2)C[C@@H]1c1ccc(Cl)cc1,/,/,/,10µM*
Cc1ccc(NC(=O)Cn2cc(S(=O)(=O)Cc3ccc(F)cc3)c3ccccc32)cc1Cl,/,/,/,10µM*
CCC(=O)OCCC(C)CCC=C(C)C (stereo unspecified),/,/,/,-5%[176 µM]
CCCN(CCC)Cc1cc(=O)oc2cc(C)c(Cl)cc12,/,/,/,40µM*
COc1ccc(-c2cc3c(=O)n(CCNC(=O)c4ccoc4)ccn3n2)cc1,/,/,/,61%
CC1=C[C@@H](CN2CCN(CCO)CC2)[C@H](C(C)C)C[C@H]1Cc1nnc(Cc2c[nH]c3ccccc23)o1,/,/,/,6%
Cc1nc2ccc3[nH]c(C)c(C)c3c2s1,/,/,/,4%
CSc1nc2c(=S)[nH]c(=S)[nH]c2s1,/,/,/,14µM*
CCCC(=O)NC(=S)Nc1cccc(Cl)c1N1CCCCC1,-2%,-8%,-22%,?
Cc1ccccc1S(=O)(=O)N1C(c2ccc(Cl)c(Cl)c2)CC=C(C(=O)O)C1c1cccc(Br)c1 (stereo unspecified),/,/,/,50µM*
COc1cc(OC)c(NC(=O)Cn2c(N(C)Cc3ccccc3)nc(C)cc2=O)cc1Cl,/,/,/,24%
CN1/C(=C\C(=S)Nc2ccccc2)C(C)(C)c2ccccc21,2%,1%,-13%,-17%
COC(=O)c1[nH]c2ccccc2c1NC(=O)CCN1CCCCC1,/,/,/,0%
COc1ccccc1-c1ccc(OCCCN2CCC(C(O)(c3ccccc3)c3ccccc3)CC2)cc1,/,/,/,40µM*
SMILES,PTAP TSG101 blk,USP2a inh,Eya2 inh,ALOX12 inh
O=C(NC(=S)Nc1ccc(CN2CCCCC2)cc1)c1cccc(OCc2ccccc2)c1,0%,-1%,5%,32µM*
CCC(O)c1cc2n(n1)CCN(C(=O)CN1CCOc3ccccc3C1)C2 (stereo unspecified),/,/,/,16%
COc1ccc(OC)c(NC(=O)[C@H]2C[C@@H]3CCCN3[C@]23C(=O)Nc2c(C)cc(Cl)cc23)c1,/,/,/,-25%
CC(=O)c1c(N2CCN(c3ccccc3)CC2)nc(=S)n(-c2ccccc2)c1C,-6%,1%,-15%,?
CCOC(=O)c1c(N)sc(C(N)=O)c1C,-6%,4%,20%,-14%
CCN(C(=O)c1cccs1)c1ccccc1C,/,/,/,2%
Cc1ccc(-c2cc(C(=O)Nc3nnc(C)s3)c3ccccc3n2)cc1,/,/,/,-34%
Cc1cc(C)c2oc(-c3ccc(C)c(NC(=O)/C=C/c4ccco4)c3)nc2c1,/,/,/,50µM*
O=C(Nc1ccnn1C1CCN(C/C=C/c2ccccc2)CC1)C1CCCC1,-8%,1%,1%,0%
CSc1ccc(-c2ccc3c(c2)C(=O)N2CC[C@H](NC(=O)c4cccs4)[C@H]2C(=O)N3)cc1,/,/,/,5%
CCCCCC1=CCC/C1=N\NC(=O)C(N)=O,/,/,/,-20%
CCc1cc(C(c2ccc(OC)c(OC)c2)N2CCOCC2)c(NC(=O)c2ccccc2)s1 (stereo unspecified),-1%,3%,1%,-34%
CCOC(=O)c1ccc(NC(=S)NCCC2=CCCCC2)cc1,-1%,-8%,-6%,40µM*
CC(=O)c1c2ccccc2cc2ccccc12,/,/,/,-30%
O=C(CC(=O)N/N=C/c1ccccc1[N+](=O)[O-])N/N=C/c1ccccc1[N+](=O)[O-],/,/,/,-6%
Cc1ccsc1C(=O)N1CCC2(CC1)NC(=O)N(c1cccc(F)c1)N2,/,/,/,2.8µM*
CCCc1cc(=O)oc2cc(OC(C)C(=O)Nc3cc(C)on3)ccc12 (stereo unspecified),/,/,/,-23%
O=C1/C(=C/c2ccco2)SC(=S)N1c1cccnc1,-3%,-10%,-19%,40µM*
COc1cccc(Cn2c(=O)c(-c3cn(C)c4ccccc34)nc3cnc(OC)nc32)c1,/,/,/,40µM*
CCn1c2c(c(=O)n1-c1ccccc1)CCN(C(=O)c1ccc(Oc3ccccc3)cc1)C2,/,/,/,3%
S=C(Nc1ccc(Oc2ccccc2)cc1)NC1CCCCCC1,-3%,-4%,-14%,28µM*
CCNC(=S)Nc1ccc(OCc2nc3ccccc3s2)cc1,-4%,-2%,-3%,45µM*
O=C(Nc1ccc2ncccc2c1)c1ccccc1Cl,-3%,-1%,-4%,45µM*
Cn1c(C(=O)Nc2cccc3cccnc23)c(Cl)c2ccccc21,/,/,/,21%
Cc1ccc2nc(-c3ccc(O)cc3)c(Nc3ccc4c(c3)OCCO4)n2c1,-6%,0%,15%,?
CCOC(=O)c1sc(N2C(=O)C(O)=C(C(=O)c3ccco3)C2c2cccc([N+](=O)[O-])c2)nc1C (stereo unspecified),-9%,1%,6%,45µM*
CC(=O)n1cc([C@@H]2C=C(C(=O)N3CCN(C)CC3)O[C@H](OCc3ccc(CO)cc3)C2)c2ccccc21,0%,/,/,-56%
CCc1ccc(OCCn2ccnc2)cc1,0%,2%,0%,?
Cc1[nH]c2ccccc2c1C(c1ccccc1)c1ccc(Cl)s1 (stereo unspecified),/,/,/,-14%
CCCC[C@@H]1CNC(=S)N1CC1CCCCC1,-6%,-4%,?,50µM*
